The nature of experiment [1]: NCI Yeast Anticancer Drug Screen. Data for the rad50 strain (AID 155).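 Also: 0% = growth of vehicle-only cultures of the same strain.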 The conditions noted are these: S. cerevisiae rad50 strain growth inhibition; at 50.0 µM; hits give high values. The method in brief:
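Readout: growth inhibition relative to vehicle-treated cultures. Compound exposure was carried out in a genetically defined yeast strain deficient in DNA damage repair.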

A short description of experiment [2]: NCI Yeast Anticancer Drug Screen. Data for the mec2-1 strain (AID 157). The conditions noted are these: S. cerevisiae mec2-1 strain, at 50.0 µM, hits give high values. An outline of the steps: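 mec2-1 yeast strain, carrying an alteration in DNA damage repair or cell cycle control, was exposed to compounds; growth inhibition was measured relative to vehicle-treated controls.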

Experiment [3] can be described thus: NCI Yeast Anticancer Drug Screen. Data for the sgs1 mgt1 strain (AID 161).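 Also: 0% = growth of cultures given vehicle only.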 The settings on record: S. cerevisiae sgs1 mgt1 strain, at 50.0 µM, hits give high values. The method in brief:
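Percent growth inhibition was derived by comparing compound-exposed mutant yeast with vehicle-exposed cultures. The strain carries alterations in DNA damage repair.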

Experiment [4] can be described thus: NCI Yeast Anticancer Drug Screen. Data for the cln2 rad14 strain (AID 165).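 Also: 0% = growth equal to vehicle treated cultures.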 The settings on record: S. cerevisiae cln2 rad14 strain, at 50.0 µM, hits give high values. An outline of the steps:
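Yeast carrying cln2 and rad14 alterations (cell cycle control and DNA damage repair) were exposed to compounds. Growth inhibition was measured against vehicle-treated controls.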

Experiment [5] is described as follows: NCI Yeast Anticancer Drug Screen. Data for the bub3 strain (AID 167). The conditions noted are these: S. cerevisiae bub3 mutant strain, at 50.0 µM, hits give high values. An outline of the steps:
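Readout: yeast growth inhibition, expressed relative to vehicle-only wells. The test organism is a mutant strain from a panel with lesions in DNA repair or checkpoint genes.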

A short description of experiment [6]: NCI Yeast Anticancer Drug Screen. Data for the mlh1 rad18 strain (AID 175). The conditions noted are these: S. cerevisiae mlh1 rad18 strain growth inhibition; at 50.0 µM; hits give high values. The method in brief:
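Growth inhibition of the yeast strain was measured after compound exposure and expressed relative to vehicle-treated controls. The strain carries defined defects in DNA damage repair.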

Each structure is given as a SMILES string. This is part of a sample that, as a whole, favours compounds with a hit. Of some 79,000 tested, about 15% had one in any assay. Values without a mark were called inactive. Activity calls are given as the source filed them. Rule as the data show it: active = growth inhibition above about 70%; inactive = the rest.

Take `CCCCCCCCCc1cc[n+](C2=C([O-])C3=C(C(=O)C2=O)C2c4ccccc4C3c3ccccc32)cc1`: the growth inhibition in experiment [1] was 43.8%; in experiment [2], 50.6%; in experiment [3], 80.5% (active); in experiment [4] it was 46%; in experiment [5], 53.9%; in experiment [6] it was 60.3%.

With `CC(=O)c1c(O)ccc2c(C)cc(=O)oc12`, the growth inhibition is 37.5% in experiment [1]; 18.8% in experiment [2]; 7.4% in experiment [3]; 3.1% in experiment [4]; 26.9% in experiment [5]; 15.8% in experiment [6].

As for `O=C(/C=C/c1ccccc1)NCCC1(O)C(=O)Nc2ccccc21` (stereo unspecified), the growth inhibition was -8% in experiment [1]; -17.2% in experiment [2]; 3.05% in experiment [3]; 8.35% in experiment [4]; -10.5% in experiment [5]; -15.5% in experiment [6].

With `Cc1ccccc1NCC(C)O` (stereo unspecified), the growth inhibition was -3.05% in experiment [1]; 6.15% in experiment [2]; -5.9% in experiment [3]; -84.5% in experiment [4]; -20.4% in experiment [5]; -32% in experiment [6].

`c1ccc2c(c1)CCN2CCN1CCc2ccccc21`: the growth inhibition in experiment [1] is 9.4%; in experiment [2] it was -12.4%; in experiment [3] it was 20.1%; in experiment [4], -7.6%; in experiment [5], 40.2%; in experiment [6], 11.6%.

Take `S=C1N(/N=C/c2c3ccccc3cc3ccccc23)C(=Nc2ccccc2)C(=Nc2ccccc2)N1c1ccccc1`: the growth inhibition in experiment [1] is 16.9%; in experiment [2], -4.55%; in experiment [3] it was -6.35%; in experiment [4] it was 24.9%; in experiment [5] it was 16.6%; in experiment [6], -7.55%.

With `c1ccc2c(c1)Nc1nsnc1N2`, the growth inhibition in experiment [1] is 3.8%; in experiment [2], -9.4%; in experiment [3], -6%; in experiment [4], 13.8%; in experiment [5], 13.2%; in experiment [6] it was 2.25%.

Consider `NC(Cc1c[nH]c2ccc(O)cc12)C(=O)O` (stereo unspecified), for which the growth inhibition was -5.85% in experiment [1]; -8.35% in experiment [2]; -4.9% in experiment [3]; 4.9% in experiment [4]; -0.7% in experiment [5]; -9.3% in experiment [6].

Regarding `COc1cccc(/C=C(\C#N)C(=O)c2ccccc2)c1`, the growth inhibition was 4.4% in experiment [1]; 19.6% in experiment [2]; 11.2% in experiment [3]; 19.6% in experiment [4]; 13.9% in experiment [5]; 19% in experiment [6].

In the case of `CCOC(=O)CCCN(c1ccc(OC)c(OC)c1)S(=O)(=O)c1ccc(C)cc1`, the growth inhibition in experiment [1] is 32.1%; in experiment [2], 12.7%; in experiment [3], 43%; in experiment [4] it was 18.8%; in experiment [5], 16.4%; in experiment [6] it was 34.2%.

For `CCC1OC(=O)C(CC)OC1=O` (stereo unspecified), the growth inhibition was -5.75% in experiment [1]; -20.2% in experiment [2]; -25.6% in experiment [3]; -2.05% in experiment [4]; -28.9% in experiment [5]; -24.4% in experiment [6].

For the compound `CC(=O)Nc1ccc(OC(C)=O)cc1N`, the growth inhibition in experiment [1] was -8.9%; in experiment [2], -8.15%; in experiment [3] it was 2.9%; in experiment [4], -8.95%; in experiment [5], 2.95%; in experiment [6], 1%.

As for `CCC/C=N/NC(=O)c1ccc(OC)cc1`, the growth inhibition in experiment [1] is -2.45%; in experiment [2] it was -15.8%; in experiment [3], -6.85%; in experiment [4], -46.9%; in experiment [5], 5.85%; in experiment [6], -4.7%.

As for `CN=S(=O)(OCCCCOS(=O)(=NC)c1ccc(C)cc1)c1ccc(C)cc1` (stereo unspecified), the growth inhibition in experiment [1] was 10.6%; in experiment [2] it was -14.4%; in experiment [3], -26.4%; in experiment [4] it was -22.8%; in experiment [5], -23.4%; in experiment [6] it was -71.5%.

`NC(CCC(=O)Nc1cccc2ccccc12)C(=O)O` (stereo unspecified): the growth inhibition in experiment [1] was 27.6%; in experiment [2], 1.65%; in experiment [3], 16.5%; in experiment [4] it was 12.4%; in experiment [5], 17.2%; in experiment [6], -3.15%.

Turning to `COc1ccc(NC(=O)c2cccc([N+](=O)[O-])c2)cc1`, the growth inhibition in experiment [1] was 8.1%; in experiment [2], 23.1%; in experiment [3], 24.6%; in experiment [4], 1.8%; in experiment [5] it was 4.1%; in experiment [6], 5.8%.

With `COc1ccc2c(c1)CCC(OS(=O)(=O)CC13CCC(CC1=O)C3(C)C)C2=O` (stereo unspecified), the growth inhibition was -9.15% in experiment [1]; 5% in experiment [2]; -15.2% in experiment [3]; -10.7% in experiment [4]; -21.9% in experiment [5]; -0.45% in experiment [6].

`O=C(Nc1ccc(CCc2ccc(NC(=O)C34CC5CC(CC(C5)C3)C4)cc2)cc1)C12CC3CC(CC(C3)C1)C2`: the growth inhibition is -9.65% in experiment [1]; -6.55% in experiment [2]; 13.8% in experiment [3]; -0.45% in experiment [4]; -0.25% in experiment [5]; 2.55% in experiment [6].

In the case of `[N-]=[N+]=Nc1ccccc1Oc1ccccc1`, the growth inhibition in experiment [1] is 9.85%; in experiment [2] it was -18.1%; in experiment [3] it was 5.15%; in experiment [4], 17.7%; in experiment [5], -16.6%; in experiment [6], 10.5%.

`CCOC(=O)C1=C(OC(OCC)C([Se]c2ccccc2)C(C)C)CCC1` (stereo unspecified): the growth inhibition in experiment [1] was 65.8%; in experiment [2] it was 33.5%; in experiment [3], 65.2%; in experiment [4], 42.2%; in experiment [5], 58.6%; in experiment [6], 51%.

As for `COc1cc(OC)c2nccc(NCCCN(C)C)c2c1[N+](=O)[O-]`, the growth inhibition in experiment [1] is 4.75%; in experiment [2], -22.4%; in experiment [3], 5.75%; in experiment [4] it was 21.6%; in experiment [5], -3.4%; in experiment [6], 4.75%.

For the origin of these results see PubChem BioAssay (NCI).
